Common to all, as to assay: PBM; 200 nM protein, PBS
Common to all, as to settings: dsDNA, one strand shown

For experiment [1], the target named is VAX1 (Homo sapiens, UniProt Q5SQQ9 86-172).
In experiment [2] the target is VAX1 (Homo sapiens, UniProt Q5SQQ9 86-172, T142I).
In experiment [3] the target is VAX1 (Homo sapiens, UniProt Q5SQQ9 86-172, K157R).
The next experiment has as its target HOXD13 (Homo sapiens, UniProt P35453 263-343, T313A).
For a further experiment, the target named is T1, NKX2-6 (Homo sapiens, UniProt A6NCS4 118-204, F151L).
T1 sequence: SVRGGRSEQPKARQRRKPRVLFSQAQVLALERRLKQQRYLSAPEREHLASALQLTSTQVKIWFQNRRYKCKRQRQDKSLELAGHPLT

Experiment [4] addresses NKX3-2 (Homo sapiens, UniProt P78367 192-278, P234S).
Experiment [5] concerns the target NKX3-2 (Homo sapiens, UniProt P78367 192-278).
In a further experiment the target is HOXC9 (Homo sapiens, UniProt P31274 178-260, R222W).
Sequence of HOXC9 (P31274 178-260 R222W): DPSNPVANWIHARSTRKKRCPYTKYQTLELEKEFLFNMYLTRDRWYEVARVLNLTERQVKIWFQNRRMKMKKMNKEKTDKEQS

Sequence of VAX1 (Homo sapiens, UniProt Q5SQQ9 86-172, K157R) (Q5SQQ9 86-172 K157R): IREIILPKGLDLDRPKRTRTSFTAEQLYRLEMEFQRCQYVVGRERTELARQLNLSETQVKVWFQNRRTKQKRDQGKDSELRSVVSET
Sequence of VAX1 (Homo sapiens, UniProt Q5SQQ9 86-172) (Q5SQQ9 86-172): as the sequence (Q5SQQ9 86-172 K157R) above, with R72K counted along it
Sequence of NKX3-2 (Homo sapiens, UniProt P78367 192-278) (P78367 192-278): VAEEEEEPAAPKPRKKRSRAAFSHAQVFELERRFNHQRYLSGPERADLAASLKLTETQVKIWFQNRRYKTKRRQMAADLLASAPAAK
Sequence of NKX3-2 (Homo sapiens, UniProt P78367 192-278, P234S) (P78367 192-278 P234S): as the sequence (P78367 192-278) above, with P43S counted along it
Sequence of VAX1 (Homo sapiens, UniProt Q5SQQ9 86-172, T142I) (Q5SQQ9 86-172 T142I): as the sequence (Q5SQQ9 86-172 K157R) above, with T57I, R72K counted along it
Sequence of HOXD13 (P35453 263-343 T313A): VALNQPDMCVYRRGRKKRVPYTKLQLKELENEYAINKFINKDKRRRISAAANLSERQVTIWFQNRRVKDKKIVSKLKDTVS

For ACCCTCGC, the binding signal with VAX1 [1] was 7.12 upbm affinity estimate (log intensity, higher = more binding, comparable within an allelic series); in the experiment with VAX1 [2] it was 7.19 upbm affinity estimate (log intensity, higher = more binding, comparable within an allelic series); with VAX1 [3], 7.13 upbm affinity estimate (log intensity, higher = more binding, comparable within an allelic series).

Turning to CTCCGTGC, the binding signal in the experiment with VAX1 [1] was 6.97 upbm affinity estimate (log intensity, higher = more binding, comparable within an allelic series); in the experiment with VAX1 [2], 7.18 upbm affinity estimate (log intensity, higher = more binding, comparable within an allelic series); in the experiment with VAX1 [3], 6.81 upbm affinity estimate (log intensity, higher = more binding, comparable within an allelic series).

Regarding CTGAGCCC, the binding signal is 7.3 upbm affinity estimate (log intensity, higher = more binding, comparable within an allelic series) with VAX1 [1]; 7.49 upbm affinity estimate (log intensity, higher = more binding, comparable within an allelic series) in the experiment with VAX1 [2]; 7.38 upbm affinity estimate (log intensity, higher = more binding, comparable within an allelic series) with VAX1 [3].

As to AAATTAGC, the binding signal in the experiment with VAX1 [1] is 11.9 upbm affinity estimate (log intensity, higher = more binding, comparable within an allelic series); with VAX1 [2], 11.5 upbm affinity estimate (log intensity, higher = more binding, comparable within an allelic series); with VAX1 [3], 11.6 upbm affinity estimate (log intensity, higher = more binding, comparable within an allelic series).

Turning to GTCGAGCA, the binding signal in the experiment with VAX1 [1] was 7.29 upbm affinity estimate (log intensity, higher = more binding, comparable within an allelic series); with VAX1 [2], 7.31 upbm affinity estimate (log intensity, higher = more binding, comparable within an allelic series); in the experiment with VAX1 [3], 7.41 upbm affinity estimate (log intensity, higher = more binding, comparable within an allelic series).

For the sequence AGGTAAAT, the binding signal is 10.4 upbm affinity estimate (log intensity, higher = more binding, comparable within an allelic series) with VAX1 [1]; 10.2 upbm affinity estimate (log intensity, higher = more binding, comparable within an allelic series) with VAX1 [2]; 10.2 upbm affinity estimate (log intensity, higher = more binding, comparable within an allelic series) with VAX1 [3].

For the sequence GTCCCTAA, the binding signal in the experiment with VAX1 [1] was 9.58 upbm affinity estimate (log intensity, higher = more binding, comparable within an allelic series); in the experiment with VAX1 [2] it was 9.36 upbm affinity estimate (log intensity, higher = more binding, comparable within an allelic series); in the experiment with VAX1 [3], 9.3 upbm affinity estimate (log intensity, higher = more binding, comparable within an allelic series).

Regarding CGGGGGAC, the binding signal was 7.24 upbm affinity estimate (log intensity, higher = more binding, comparable within an allelic series) with VAX1 [1]; 7.14 upbm affinity estimate (log intensity, higher = more binding, comparable within an allelic series) with VAX1 [2]; 6.94 upbm affinity estimate (log intensity, higher = more binding, comparable within an allelic series) with VAX1 [3].

ATTTATAA: the binding signal was 10.7 upbm affinity estimate (log intensity, higher = more binding, comparable within an allelic series) with VAX1 [1]; 10.5 upbm affinity estimate (log intensity, higher = more binding, comparable within an allelic series) with VAX1 [2]; 10.4 upbm affinity estimate (log intensity, higher = more binding, comparable within an allelic series) in the experiment with VAX1 [3].

Turning to ACTAAAGA, the binding signal is 9.49 upbm affinity estimate (log intensity, higher = more binding, comparable within an allelic series) in the experiment with VAX1 [1]; 9.21 upbm affinity estimate (log intensity, higher = more binding, comparable within an allelic series) in the experiment with VAX1 [2]; 9.23 upbm affinity estimate (log intensity, higher = more binding, comparable within an allelic series) with VAX1 [3].

Consider ACTATTAA, for which, in the experiment with HOXD13, the binding signal was 11.6 upbm affinity estimate (log intensity, higher = more binding, comparable within an allelic series).

Turning to GCGGGAGC, the binding signal with VAX1 [1] is 7.11 upbm affinity estimate (log intensity, higher = more binding, comparable within an allelic series); with VAX1 [2], 7.36 upbm affinity estimate (log intensity, higher = more binding, comparable within an allelic series); with VAX1 [3] it was 7.04 upbm affinity estimate (log intensity, higher = more binding, comparable within an allelic series).

As to CGCTAGCG, the binding signal with VAX1 [1] was 7.32 upbm affinity estimate (log intensity, higher = more binding, comparable within an allelic series); with VAX1 [2], 7.37 upbm affinity estimate (log intensity, higher = more binding, comparable within an allelic series); with VAX1 [3] it was 7.28 upbm affinity estimate (log intensity, higher = more binding, comparable within an allelic series).

In the case of CATTTAAG, the binding signal was 10.9 upbm affinity estimate (log intensity, higher = more binding, comparable within an allelic series) with VAX1 [1]; 10.6 upbm affinity estimate (log intensity, higher = more binding, comparable within an allelic series) with VAX1 [2]; 10.6 upbm affinity estimate (log intensity, higher = more binding, comparable within an allelic series) in the experiment with VAX1 [3].

CGTTGGGC: the binding signal was 7.21 upbm affinity estimate (log intensity, higher = more binding, comparable within an allelic series) with VAX1 [1]; 7.31 upbm affinity estimate (log intensity, higher = more binding, comparable within an allelic series) with VAX1 [2]; 7.23 upbm affinity estimate (log intensity, higher = more binding, comparable within an allelic series) with VAX1 [3].

In the case of GCTCAGCC, the binding signal was 6.9 upbm affinity estimate (log intensity, higher = more binding, comparable within an allelic series) in the experiment with VAX1 [1]; 6.99 upbm affinity estimate (log intensity, higher = more binding, comparable within an allelic series) in the experiment with VAX1 [2]; 6.88 upbm affinity estimate (log intensity, higher = more binding, comparable within an allelic series) in the experiment with VAX1 [3].

For AGTCAGGG, the binding signal in the experiment with VAX1 [1] was 7.19 upbm affinity estimate (log intensity, higher = more binding, comparable within an allelic series); with VAX1 [2], 7.36 upbm affinity estimate (log intensity, higher = more binding, comparable within an allelic series); in the experiment with VAX1 [3], 7.15 upbm affinity estimate (log intensity, higher = more binding, comparable within an allelic series).

As for CGACCCAG, the binding signal was 7.38 upbm affinity estimate (log intensity, higher = more binding, comparable within an allelic series) with VAX1 [1]; 7.45 upbm affinity estimate (log intensity, higher = more binding, comparable within an allelic series) in the experiment with VAX1 [2]; 7.3 upbm affinity estimate (log intensity, higher = more binding, comparable within an allelic series) in the experiment with VAX1 [3].

AAACACTT: the binding signal with NKX2-6 was 10.9 upbm affinity estimate (log intensity, higher = more binding, comparable within an allelic series).

As to AGTGCACT, the binding signal with NKX3-2 [4] was 12.3 upbm affinity estimate (log intensity, higher = more binding, comparable within an allelic series); in the experiment with NKX3-2 [5] it was 12.6 upbm affinity estimate (log intensity, higher = more binding, comparable within an allelic series).

Take GGTGGTAC: the binding signal in the experiment with NKX3-2 [4] was 10.5 upbm affinity estimate (log intensity, higher = more binding, comparable within an allelic series); in the experiment with NKX3-2 [5], 10.6 upbm affinity estimate (log intensity, higher = more binding, comparable within an allelic series).

Turning to AAACCGCG, the binding signal with NKX3-2 [4] was 10.5 upbm affinity estimate (log intensity, higher = more binding, comparable within an allelic series); with NKX3-2 [5] it was 10.5 upbm affinity estimate (log intensity, higher = more binding, comparable within an allelic series).

In the case of AGGTTGTG, the binding signal in the experiment with NKX3-2 [4] was 10.7 upbm affinity estimate (log intensity, higher = more binding, comparable within an allelic series); in the experiment with NKX3-2 [5], 10.7 upbm affinity estimate (log intensity, higher = more binding, comparable within an allelic series).

For the sequence ATAAAATC, the binding signal in the experiment with HOXC9 is 11.1 upbm affinity estimate (log intensity, higher = more binding, comparable within an allelic series).

As to CAAGTGTC, in the experiment with NKX2-6, the binding signal was 10.6 upbm affinity estimate (log intensity, higher = more binding, comparable within an allelic series).

For the origin of these results see paper PMC11006913.
